Compound activity (PubChem BioAssay)
Compounds with a hit are over-represented: about 4.7% of the library has one in this group of screens.
MPTP inh – blocks calcium-induced mitochondrial swelling; isolated mouse mitochondria, Ca2+ swelling absorbance, 30 min; inhibition, % at 10 µM; 360,000 tested, 1.4% active;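 active = inhibition of 50% or more, scaled per plate between neutral and stimulator controls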;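 also: 0% = DMSO wells given calcium and 100% = 1 mM EGTA wells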
rCAG binder – molecules binding r(CAG) RNA repeats. r(CAG) RNA repeat, TO-PRO-1 dye displacement fluorescence. inhibition, % at 3 µM. 370,000 tested, 1.3% active. AID 651821;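 active = inhibition above the plate cutoff, the mean of all test compounds on that plate plus 3 SD, cut at about 35% in these data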;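 also: 0% = DMSO alone and 100% = 100 µM mitoxantrone as full dye displacement; higher means more dye released from RNA so lower well fluorescence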
Pemphigus Ab inh – human desmoglein-3 autoantibody binding inhibition | P32926 | DSG3-coupled beads, scFv-anti-DSG3-GFP binding, flow cytometry; hits give low values | binding (percent of control), % at 10 µM | 310,000 tested, 0.48% active | AID 588358;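 active = binding more than 3 SD below its plate's average and above zero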;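 also: hits lower antibody fragment binding to DSG3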
ADAM17 inh – ADAM17 inhibition, QFRET primary screen | AID 720648 | recombinant ADAM17, EDANS/DABCYL FRET peptide cleavage | inhibition, % at 6.95 µM | 370,000 tested, 0.83% active;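 active = inhibition above the mean of compounds lying between control limits plus 3 SD, set per campaign, cut at about 8.5% in these data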;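 also: 0% = DMSO-only wells as the low control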
ADAM10 inh – ADAM10 inhibition, QFRET primary screen. O14672. recombinant ADAM10, EDANS/DABCYL FRET peptide cleavage, 3 h. inhibition, % at 7 µM. 370,000 tested, 0.62% active. AID 720582;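 active = inhibition above a per-campaign cutoff equal to the mean of compounds falling between control-based bounds plus 3 SD, cut at about 20% in these data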;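 also: 0% = DMSO wells while the 100% control is not disclosed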
KLK7 zymogen act – activates the human kallikrein-7 zymogen | P49862 | purified proKLK7, EDANS-DABCYL substrate fluorescence; 100% is mature enzyme control, 0% vehicle | activation, % at 7 µM | 370,000 tested, 0.9% active | AID 652039;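 active = activation above the mean of all tested compounds plus 3 SD, computed per campaign excluding outliers beyond control limits, cut at about 13% in these data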
Target sequence (P49862 whole entry, looked up): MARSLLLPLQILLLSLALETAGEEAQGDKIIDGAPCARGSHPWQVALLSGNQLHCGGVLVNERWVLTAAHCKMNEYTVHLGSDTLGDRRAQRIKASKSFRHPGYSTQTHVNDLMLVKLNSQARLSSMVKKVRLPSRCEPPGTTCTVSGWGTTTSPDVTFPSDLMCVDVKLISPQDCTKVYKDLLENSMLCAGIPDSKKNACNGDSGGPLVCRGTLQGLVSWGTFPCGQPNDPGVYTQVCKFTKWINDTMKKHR
ADAM10 counter – inhibits human ADAM10 in ADAM17 exosite counter-screen | shares compounds with ADAM17 inh | recombinant ADAM10, EDANS/DABCYL FRET peptide cleavage, 3 h | inhibition, % at 6.95 µM | AID 743256 | 2,900 tested, 47% active;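 active = mean inhibition over the triplicate runs exceeds the activity threshold set in the earlier primary screen, cut at about 20% in these data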;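 also: 0% = DMSO wells and 100% = marimastat wells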
ADAM17 confirm – confirmation of inhibitors of human ADAM17 | shares compounds with ADAM17 inh | recombinant ADAM17, EDANS/DABCYL QFRET peptide cleavage | inhibition, % at 6.95 µM | 2,900 tested, 65% active | AID 743257;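 active = mean inhibition across replicates above the hit cutoff set in the primary screen, cut at about 8.5% in these data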;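 also: 0% = DMSO wells and 100% = marimastat wells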
Starred values were filed as active, the others as inactive; . = no result given.

SMILES	MPTP inh	rCAG binder	Pemphigus Ab inh	ADAM17 inh	ADAM10 inh	KLK7 zymogen act	ADAM10 counter	ADAM17 confirm
O=C1NCN(c2ccccc2)C12CCN(C(c1cccs1)c1nnnn1-c1ccc3c(c1)OCCO3)CC2 (configuration not stated)	1.5	10.5	.	9.0*	19.7	0.2	29.1*	13.1*
CCOC(=O)[C@@H]1[C@H]2COc3ccc(Br)cc3[C@H]2N2C(=O)N(c3cccc(C)c3)C(=O)[C@]12C	-1.1	1.8	100.8	9.3*	23.0*	0.2	30.3*	19.0*
COC(=O)C1=C(c2ccc(-c3ccccc3)c(F)c2)C[C@@H]2CC[C@H]1N2C(=O)NC1CC1	1.1	-1.0	99.9	10.6*	18.6	1.2	5.8	7.2
COC(=O)C1=C(c2ccc(Cl)c(C(F)(F)F)c2)C[C@@H]2CC[C@H]1N2C(=O)N1CCCC1	-0.7	-6.7	104.5	-4.1	0.8	0.6	.	.
O=C(c1ccccc1F)c1cn(CC(=O)N2CCCC2)c2ccccc12	3.5	1.3	89.0	-0.3	10.2	0.1	.	.
CCN(CC)C(=O)c1ccc2c(c1)C1C(Cl)C(Sc3ccccc3[N+](=O)[O-])CC1C(C(=O)O)N2 (configuration not stated)	11.5	.	87.4	.	.	.	.	.
CC[N+]12CCC(CC1)C(C(O)(c1ccccc1)c1ccccc1)C2 (configuration not stated)	0.3	1.4	100.7	-2.0	-0.9	-0.6	.	.
N=C(N)c1c(O)n(C2CCCCC2)c(=O)n(C2CCCCC2)c1=O	17.0	-3.8	99.8	9.6*	17.4	-0.3	51.8*	23.7*
COC(=O)C1=C(c2ccccc2OCc2ccccc2)C[C@@H]2CC[C@H]1N2C(=O)NCc1ccc(C(F)(F)F)cc1	0.6	-3.7	102.7	3.0	8.9	0.3	.	.
O=C(c1ccccc1F)c1cn(CC(=O)N2CCOCC2)c2ccccc12	1.1	5.2	100.2	8.6*	-10.3	0.4	3.2	3.5
CC(C(=O)c1cn(C)c2ccccc12)c1ccccc1 (configuration not stated)	1.0	2.3	103.2	10.6*	15.0	0.2	2.3	4.2
COC(=O)C1=C(c2ccc(F)cc2OCc2ccccc2)C[C@@H]2CC[C@H]1N2C(=O)NCc1ccc(C(F)(F)F)cc1	-0.8	-1.4	94.2	10.9*	17.1	-0.1	36.4*	20.9*
COC(=O)C1=C(c2ccc(Cl)c(C(F)(F)F)c2)C[C@@H]2CC[C@H]1N2C(=O)N1CCC(O)(c2ccc(Cl)cc2)CC1	-2.2	4.9	101.8	9.5*	19.4	-0.1	16.1	8.8*
COc1cccc2c1C(=O)c1c(O)c3c(c(O)c1C2=O)CC(O)(C(C)=NO)CC3OC1CC(N)C(O)C(C)O1 (configuration not stated)	-0.1	6.6	93.4	-5.1	-12.0	1.3	.	.
O=c1[nH]c2ccccc2n1C1CCN(C(c2ccccc2)c2nnnn2-c2ccc3c(c2)OCCO3)CC1 (configuration not stated)	-0.6	7.6	.	11.4*	17.6	0.4	37.7*	23.1*
C=CCn1c(O)c(C=NC2CCN(Cc3ccccc3)CC2)c(=O)[nH]c1=O	1.0	-7.1	112.9	-4.3	-2.8	-0.7	.	.
O=C(CN1C2CCC1CC(O)(c1cccnc1)C2)Nc1ccc2c(c1)OCO2 (configuration not stated)	-0.5	0.9	97.0	3.1	5.8	-0.1	.	.
COC(=O)[C@@H]1[C@@H](C(=O)OC)C2(c3ccccc3-c3ccccc32)N(c2ccc(Cl)cc2)N1C#N	-1.1	2.2	58.8	-2.1	2.8	-6.3	.	.
O=C(Cc1c[nH]c2ccccc12)NNCc1ccc(N(CCCl)CCCl)cc1	-0.2	12.7	119.0	-13.9	-61.3	-0.5	.	.
COC(=O)C1=C(c2ccc(OCc3ccccc3)cc2)C[C@@H]2CC[C@H]1N2C(=O)NCc1ccccc1OC	-0.5	4.2	112.4	9.7*	17.2	0.3	28.1*	14.2*
COc1ccc(N2C(=O)/C(=C/c3ccc(OC)c(OC)c3)C(=O)NC2=S)cc1	-1.5	21.8	96.9	-5.5	-2.3	0.4	.	.
